Measured values published in PubChem BioAssay (NCI).
The panel holds about 83,000 compounds, 20% with a hit somewhere; the sample as a whole holds those more often.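 Method: cells in 96-well plates; compound added at one concentration; 48 h incubation; percent growth measured; values under 10 scored active.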 Active and inactive are the calls of the source.

How the values were obtained:
Experiment in all cases: NCI-60 one-dose screen, 48 h (100 = growth as untreated, 0 = no growth, -100 = all killed)
Conditions in all cases: 10 µM
HCT-15 colon = test system: HCT-15 colon
HT29 colon = test system: HT29 colon
SNB-75 CNS = test system: SNB-75 CNS
SNB-19 CNS = test system: SNB-19 CNS
U251 CNS = test system: U251 CNS
PC-3 prostate = test system: PC-3 prostate
SK-MEL-5 melanoma = test system: SK-MEL-5 melanoma
UACC-62 melanoma = test system: UACC-62 melanoma
LOX IMVI melanoma = test system: LOX IMVI melanoma
SK-MEL-28 melanoma = test system: SK-MEL-28 melanoma
SK-MEL-2 melanoma = test system: SK-MEL-2 melanoma
EKVX NSCLC = test system: EKVX NSCLC
UO-31 renal = test system: UO-31 renal
TK-10 renal = test system: TK-10 renal
ACHN renal = test system: ACHN renal
CAKI-1 renal = test system: CAKI-1 renal
A498 renal = test system: A498 renal
CCRF-CEM leukemia = test system: CCRF-CEM leukemia
MOLT-4 leukemia = test system: MOLT-4 leukemia

Measured: growth

COc1ccc2oc(=O)cc(C3c4ccc([nH]4)C(c4cc(=O)oc5ccc(OC)cc45)c4ccc([nH]4)C(c4cc(=O)oc5ccc(OC)cc45)c4ccc([nH]4)C(c4cc(=O)oc5ccc(OC)cc45)c4ccc3[nH]4)c2c1 (configuration not stated)
active: HCT-15 colon -62.4% | HT29 colon -41.5% | U251 CNS 1.28% | SK-MEL-5 melanoma -4.6% | UACC-62 melanoma -8.02% | LOX IMVI melanoma -60.4% | SK-MEL-28 melanoma 1.37% | SK-MEL-2 melanoma 1.72% | UO-31 renal -44.9% | TK-10 renal -32.1% | ACHN renal 1.03% | CAKI-1 renal -22.1% | A498 renal -17.4% | CCRF-CEM leukemia 0.0782% | MOLT-4 leukemia -8.61%
inactive: SNB-75 CNS 19.3% | SNB-19 CNS 26% | PC-3 prostate 30.4% | EKVX NSCLC 27.8%

O=C(O)CCCN1C(=O)NC2(C1=O)c1ccccc1-c1ccccc12
inactive: HCT-15 colon 102% | HT29 colon 93.3% | SNB-75 CNS 88.9% | SNB-19 CNS 104% | U251 CNS 94.7% | PC-3 prostate 94.4% | SK-MEL-5 melanoma 96% | UACC-62 melanoma 99.3% | LOX IMVI melanoma 94.8% | SK-MEL-28 melanoma 107% | SK-MEL-2 melanoma 83.2% | EKVX NSCLC 98.3% | UO-31 renal 88.4% | TK-10 renal 90.1% | ACHN renal 104% | CAKI-1 renal 98.4% | A498 renal 101% | CCRF-CEM leukemia 96.5% | MOLT-4 leukemia 101%

Nc1cc(O)cc(O)c1
inactive: HCT-15 colon 97.9% | HT29 colon 95% | SNB-75 CNS 91.8% | SNB-19 CNS 96.5% | U251 CNS 104% | PC-3 prostate 96.6% | SK-MEL-5 melanoma 109% | UACC-62 melanoma 94.7% | LOX IMVI melanoma 95% | SK-MEL-28 melanoma 101% | SK-MEL-2 melanoma 98.7% | EKVX NSCLC 97.1% | UO-31 renal 97.8% | TK-10 renal 87.4% | ACHN renal 105% | CAKI-1 renal 96.2% | A498 renal 116% | CCRF-CEM leukemia 114% | MOLT-4 leukemia 104%

COc1cccc(C(=O)N(c2ccc(F)c(F)c2)C(C(=O)NC(C)(C)C)c2cc3c(C)cc(C)cc3nc2Cl)c1 (configuration not stated)
inactive: HCT-15 colon 56.5% | HT29 colon 71.1% | SNB-75 CNS 62.9% | SNB-19 CNS 74.1% | U251 CNS 69% | PC-3 prostate 30.9% | SK-MEL-5 melanoma 58.2% | UACC-62 melanoma 66.6% | LOX IMVI melanoma 68.7% | SK-MEL-28 melanoma 85.6% | SK-MEL-2 melanoma 77.1% | EKVX NSCLC 54.5% | UO-31 renal 48.5% | TK-10 renal 70.5% | ACHN renal 59.4% | CAKI-1 renal 42.9% | A498 renal 59.8% | CCRF-CEM leukemia 53.8% | MOLT-4 leukemia 43.8%

NC1CCC(Nc2nc(NCc3ccc(-c4cccs4)nc3)c3ncn(C4CCCC4)c3n2)CC1 (configuration not stated)
inactive: SNB-19 CNS 10.2% | CAKI-1 renal 15.3%
active: HCT-15 colon 0.306% | HT29 colon -12.7% | SNB-75 CNS -63.5% | U251 CNS 3.21% | PC-3 prostate 1.6% | SK-MEL-5 melanoma -96.8% | UACC-62 melanoma -42.4% | LOX IMVI melanoma -82.1% | SK-MEL-28 melanoma -62.3% | SK-MEL-2 melanoma -76.8% | EKVX NSCLC -17% | UO-31 renal 9.49% | TK-10 renal 5.89% | ACHN renal -3.38% | A498 renal -78.5% | CCRF-CEM leukemia -2.89% | MOLT-4 leukemia -16.3%

Cc1ccc2oc(=O)cc(/C(=C3/C=CC=N3)c3ccc[nH]3)c2c1
active: HCT-15 colon 5.43% | HT29 colon -36.6% | SNB-75 CNS 8.89% | U251 CNS -17.2% | PC-3 prostate 8.12% | SK-MEL-5 melanoma -59.2% | LOX IMVI melanoma 0.877% | SK-MEL-2 melanoma 2.71% | UO-31 renal 5.2% | TK-10 renal 1.86% | CAKI-1 renal 3.96% | A498 renal -9.36% | MOLT-4 leukemia -3.84%
inactive: SNB-19 CNS 16.2% | UACC-62 melanoma 11.8% | SK-MEL-28 melanoma 27.7% | EKVX NSCLC 16.5% | ACHN renal 10% | CCRF-CEM leukemia 10.4%

CCCCCCN=C(N)CCCCCCCCCCC(N)=NCCCCCC
inactive: HCT-15 colon 31.8% | HT29 colon 14% | SNB-75 CNS 23.8% | SNB-19 CNS 18.4% | U251 CNS 14.8% | PC-3 prostate 23.8% | SK-MEL-5 melanoma 20% | UACC-62 melanoma 40.9% | LOX IMVI melanoma 37.2% | SK-MEL-28 melanoma 55.8% | SK-MEL-2 melanoma 38.3% | EKVX NSCLC 34.6% | UO-31 renal 78.6% | TK-10 renal 55.6% | ACHN renal 48.5% | CAKI-1 renal 55.9% | A498 renal 37% | CCRF-CEM leukemia 29.5% | MOLT-4 leukemia 38.2%

CC(CNC(Cc1ccccc1)c1ccccc1)NC(Cc1ccccc1)c1ccccc1 (configuration not stated)
inactive: HCT-15 colon 30.6% | SNB-75 CNS 68.9% | SNB-19 CNS 61.7% | U251 CNS 34.3% | PC-3 prostate 40.7% | SK-MEL-5 melanoma 14.2% | UACC-62 melanoma 61.4% | SK-MEL-28 melanoma 64.2% | SK-MEL-2 melanoma 73.3% | EKVX NSCLC 26.8% | UO-31 renal 37.6% | TK-10 renal 60.6% | ACHN renal 47.7% | CAKI-1 renal 15.6% | A498 renal 74.5% | CCRF-CEM leukemia 35.2% | MOLT-4 leukemia 14.9%
active: HT29 colon 4% | LOX IMVI melanoma -5.75%
